This note sets out measurements from PubChem BioAssay AID686978 (National Center for Advancing Translational Sciences (NCATS), 2013).

SMILES strings stand for the structures. Among all 420,000 compounds or so, about 64,000 (15%) were called active. Roughly 27% stayed inconclusive and do not appear here. Calls follow the shape of the dose curve; as a rule, active = well fitted inhibition curve with a large enough effect; inconclusive = small, poorly fitted or top-dose-only effect; inactive = flat fitted curve, though single readings scatter. Not all results are given here.
% is scaled to controls: 0 for no effect and ±100 for the full control effect; potency is read from the fitted curve at half-maximal effect.

This assay in a line: qHTS for Inhibitors of human tyrosyl-DNA phosphodiesterase 1 (TDP1): qHTS in cells in absence of CPT. Also: nearly all actives have a fitted effect of over 55% in size. As to conditions: DT40 Tdp1-/- hTDP1 cells, no CPT, ATP luminescence, 48 h; activity change, negative = growth inhibition: at 46.2 µM (top of the series). The text has this:
Human tyrosyl-DNA phosphodiesterase 1 (TDP1) is a novel repair gene, and we propose to use it as a new target for anticancer drug development. TDP1 is not an essential protein, but under treatment with topoisomerase I poison (camptothecin: CPT), TDP1 works as a critical factor for cell survival. To directly identify novel TDP1 inhibitors active in a cellular environment, we have knocked-out the Tdp1 gene in chicken DT40 cells (Tdp1-/-) and generated a complemented counterpart cells that contains a stable transfection of the human TDP1 gene (Tdp1-/-;hTDP1 cells). For the primary screen, Tdp1-/-;hTDP1 cells will be exposed to small molecules in the presence or absence of CPT, and their growth kinetics will be evaluated after 48 hours by measuring ATP activity. […] The hit compounds will then be evaluated in the presence or absence of CPT using Tdp1-/- cells. […] In tertiary assays, biochemical gel-based assays will be used to assess whether the hit compounds specifically target TDP1.
To this end, we have screened this cell line against the MLSMR in two primary screens. In one screen we add CPT and in the other we screen in the absence of CPT; this AID represents the screen where CPT was absent.
NIH Chemical Genomics Center [NCGC]
NIH Molecular Libraries Probe Centers Network [MLPCN]
Assay Submitter (PI): Yves Pommier, NCI
DT40-hTDP1 cells without 20 nM Camptothecin (add 20 microL of DMSO in 1 L of cell culture medium) were dispensed at 400 cells/5microL/well in tissue culture treated 1536-well white wall/solid bottom assay plates (Greiner Bio-One North America, NC, U.S.A.) using a Multidrop Combi 8 channel dispenser (Thermo Fisher, Waltham, MA, USA). 23 nL compounds and controls were transferred using the pin tool (Kalypsys, San Diego, CA, USA) to the assay plates. The assay plates were then incubated at 37 masculineC for a minimum 48 hr. Three microL of Cell Titer Glo solution was added to the plates and incubated at RT in dark for 30 min. Luminescence was read using ViewLux (Perkin Elmer) with 1 sec exposure slow speed, high gain and 2x binning.
For orientation: Quantitative high-throughput screening tests each substance at several concentrations.
As for `O=C(/C=C/c1c(Cl)cccc1Cl)NCc1ccccc1`, the “activity change, negative = growth inhibition” value was 0.863% (inactive).
Consider `Cc1oc(-c2ccccc2)nc1Cn1c(SCc2cccc(C(F)(F)F)c2)nc2cccnc21`, for which the Potency was 25.9 µM (active).
Take `CCN1C[C@@H]2[C@@H]3C(=O)N(Cc4ccccc4)C(=O)[C@@H]3[C@](Cc3ccccc3)(C(=O)OC)N2C1=NC1CCCCC1`: the Potency is 16.4 µM (active).
As for `O=C(NCc1ccccc1Cl)c1csc([C@@H]2O[C@H](CO)[C@@H](O)[C@H]2O)n1`, the “activity change, negative = growth inhibition” value is -14.7% (inactive).
On the same count and under the same terms, to `CC(C)Cn1cc(-c2cncc3nccn23)cn1` belongs -11.4% (inactive); to `COc1cc(C2C(C#N)=C(C)NC3=C2C(=O)CC(C)(C)C3)ccc1O` (centres undefined), -9.8% (inactive).
On the same count and under the same terms, to `Cn1cnc([N+](=O)[O-])c1Nc1ccccc1O` belongs -17.2% (inactive).
Take `O=c1c2ccccc2ncn1CCc1ccncc1`: the “activity change, negative = growth inhibition” value is 1.84% (inactive).
For `Cc1ccccc1NC(=O)c1ccccc1`, the “activity change, negative = growth inhibition” value is -3.3% (inactive).
In the case of `O=C(CN1CCC(O)(c2cccc(C(F)(F)F)c2)CC1)NCCc1ccccc1`, the Potency is 11.6 µM (active).
On the same count and under the same terms, to `COc1cccc(-c2cc3nc4c(c(N5CCC6(CC5)OCCO6)n3n2)CCCC4)c1` belongs 20.6 µM (active).
Consider `Cc1ccc(OCc2nnc(NC(=O)OCC(C)C)s2)cc1`, for which the “activity change, negative = growth inhibition” value was -6.38% (inactive).
On the same count and under the same terms, to `NS(=O)(=O)c1ccc(NS(=O)(=O)/C=C/c2ccccc2)cc1` belongs -16.4% (inactive); to `O=C(CN1CCOCC1)Nc1c2c(nc3c1CCC3)CCC2`, -10.9% (inactive).
On the same count and under the same terms, to `C#CCOCCOCCOCCNc1nc(N2CCOCC2)nc(N2CCN(C(=O)[C@H](Cc3ccc(O)cc3)n3cc(CCO)nn3)CC2)n1` belongs 20.5% (inactive); to `COc1ccc(CNC(=O)COC(=O)c2sccc2C)cc1OC`, -4.33% (inactive).
Regarding `O=C(Nc1cccc(C(=O)O)c1)/C(=C\c1ccccc1)NC(=O)c1ccc(Br)o1`, the “activity change, negative = growth inhibition” value is -20.8% (inactive).
In the case of `C#CCOCCOCCOCCNc1nc(N2CCN(C(=O)[C@H](CCC(=O)O)n3cc(CN)nn3)CC2)nc(N2CCN(C(=O)[C@H](CCC(=O)O)n3cc(CN)nn3)CC2)n1`, the Potency result is “inactive”.
`COCCOC(=O)c1[nH]c2c(c1C)C(=O)CC(c1ccc(OC)cc1)C2` (centres undefined): the “activity change, negative = growth inhibition” value is -13.2% (inactive).
Still for that read-out and setting: to `COc1ccccc1NC(=O)CSc1nnc(C)n1CC1CCCO1` (centres undefined) belongs -4.72% (inactive).
Turning to `Cc1ccc(OCC(=O)NNC(=S)NCc2ccccc2)cc1`, the “activity change, negative = growth inhibition” value was -7.21% (inactive).
On to `COC(=O)[C@@H]1C[C@@]2(O)[C@@H](O)[C@@H](O)[C@@H](O)C[C@H]2N1Cc1ccc(C)s1`, for which the “activity change, negative = growth inhibition” value is -22.7% (inactive).
As to `CCN(CC)C(=O)CSC1c2ccccc2C(=O)N1c1ccccc1` (centres undefined), the “activity change, negative = growth inhibition” value was -17.6% (inactive).
Regarding `C=CCn1c(Cn2nnc3ccccc32)nnc1SCC(=O)N/N=C/c1cc(Br)cc(OC)c1O`, the “activity change, negative = growth inhibition” value is -12.7% (inactive).
As for `Cc1cc(C)c(C)c(S(=O)(=O)Nc2ccc(O)cc2)c1C`, the Potency is 11.6 µM (active).
Consider `CCOC(=O)N1CCN(C(=O)c2ccc3c(c2)N(Cc2ccc(C)cc2)CCS3)CC1`, for which the Potency was 23.1 µM (active).
As to `O=C(Cc1csc(Nc2nc(=S)[nH]c3ccccc23)n1)NCCCN1CCN(c2cccc(Cl)c2)CC1`, the Potency is 9.2 µM (active).
In the case of `CC(Sc1nncs1)C(=O)NCc1ccc2c(c1)OCO2` (centres undefined), the “activity change, negative = growth inhibition” value was -15.6% (inactive).
`O=C(NC1CCN(Cc2ccccc2)CC1)c1c(F)cccc1F`: the “activity change, negative = growth inhibition” value was -0.567% (inactive).
On the same count and under the same terms, to `CS(=O)(=O)N1CCC2(CC1)CN(Cc1cc(C(F)(F)F)cc(C(F)(F)F)c1)C2` belongs 0.577% (inactive); to `Cc1cc(C)cc(NC(=O)COC(=O)c2cc(C)oc2C)c1`, 4.9% (inactive).
As to `CC(C)Cc1ccc(-c2cc3nc(NCc4cccc(Cl)c4)ccn3n2)cc1`, the Potency was 18.4 µM (active).
Consider `CCN(CC)CCn1cnc2c1c(=O)[nH]c(=O)n2Cc1ccccc1`, for which the “activity change, negative = growth inhibition” value is -22.4% (inactive).
Same read-out and setting: to `C=CCNC(=O)COC(=O)c1ccccc1C(=O)N(C)C1CCCCC1` belongs 9.03% (inactive).
Regarding `CC(C(=O)O)c1ccc(C2CCCCC2)c2ccccc12` (centres undefined), the “activity change, negative = growth inhibition” value is -4.66% (inactive).
As to `Cc1ccc(OCC(=O)Nc2ccc(NC(=O)c3cccs3)cc2)c(C)c1`, the “activity change, negative = growth inhibition” value is -29.3% (inactive).
On to `Cc1ccc(C(=O)c2ccc(N3CCN(C)CC3)c([N+](=O)[O-])c2)cc1`, for which the Potency is 23.1 µM (active).
As to `CCOC(=O)C1(Cc2ccccc2C)CCCN(C(=O)CN2C(=O)CSC2=O)C1` (centres undefined), the “activity change, negative = growth inhibition” value is -8.61% (inactive).
Turning to `CC(=O)c1c(C)oc2ccc(NS(=O)(=O)c3ccc(C(=O)O)cc3)cc12`, the “activity change, negative = growth inhibition” value was -15.3% (inactive).
Consider `O=C(O)COc1ccc(/C=N/O)cc1Br`, for which the “activity change, negative = growth inhibition” value was -14.4% (inactive).
Take `CCCNC(=O)C(CC)n1nc(CC)n2c(cc3oc(C)cc32)c1=O` (centres undefined): the Potency was 20.6 µM (active).
For `O=C(NCCN1CCOCC1)C1CCN(S(=O)(=O)c2ccccc2)CC1`, the “activity change, negative = growth inhibition” value was -3.81% (inactive).
The same measure, in the same setting: to `COC(=O)c1ccc(COC(=O)C2CCN(S(=O)(=O)c3c(Cl)cccc3Cl)CC2)o1` belongs -2.71% (inactive).
Turning to `O=C(NC1CCCC1)c1ccc(Br)s1`, the “activity change, negative = growth inhibition” value is -11.5% (inactive).
As to `CCn1c(SCC(=O)Nc2cc(C)ccc2C)nnc1-c1cnccn1`, the “activity change, negative = growth inhibition” value was -12% (inactive).
Take `C(=C\c1ccccc1)/CSc1nnc(-c2cccnc2)n1Cc1ccco1`: the “activity change, negative = growth inhibition” value is 4.04% (inactive).
Same read-out and setting: to `COCCCNC(=S)NNC(=O)C(O)(c1ccccc1)c1ccccc1` belongs -6.89% (inactive); to `O=C(OCc1nnc(-c2ccccc2)o1)c1cc(=O)[nH]c2ccccc12`, -9.31% (inactive); to `O=C(Cc1ccc(Cl)cc1)c1ccccc1`, -15.1% (inactive).
`O=C(OCC(=O)N1CCc2ccccc21)c1ccc([N+](=O)[O-])cc1`: the Potency was 29.1 µM (active).
As for `CS(=O)(=O)N1CCN(c2ccc(C(=O)NC3C4CC5CC(C4)CC3C5)cc2[N+](=O)[O-])CC1` (centres undefined), the Potency was 23.1 µM (active).
As for `COc1cccc(NC(=O)COC(=O)/C=C/c2ccco2)c1`, the “activity change, negative = growth inhibition” value is -27% (inactive).
In the case of `NC(=O)CSC1=Nc2ccccc2C2=NC(CCC(=O)NCc3ccc(F)cc3)C(=O)N12` (centres undefined), the “activity change, negative = growth inhibition” value was -4.51% (inactive).
Same read-out and setting: to `C=CCOc1ccc(Cl)cc1CNCCCN1CCOCC1` belongs -26.3% (inactive); to `O=C(Nc1ccc(F)c([N+](=O)[O-])c1)C1CCCO1` (centres undefined), -22.9% (inactive); to `CC(OC(=O)CNC(=O)c1ccco1)C(=O)Nc1ccc(Cl)cn1` (centres undefined), -3.04% (inactive).
Regarding `CC(C)Oc1ccc(NC(=O)c2cc3ccccc3o2)cc1`, the “activity change, negative = growth inhibition” value is -62.1% (inactive).
With `Cc1ccc(N(CC(=O)Nc2cc(C)cc(C)c2)S(=O)(=O)c2cccc3nonc23)cc1`, the “activity change, negative = growth inhibition” value is -14.4% (inactive).
For `O=C(N/N=C/c1ccco1)c1csc2c1CCCC2`, the Potency is 5.8 µM (active).
On to `O=C(COc1ccc(Cl)cc1)NC(=S)Nc1ccccc1N1CCOCC1`, for which the “activity change, negative = growth inhibition” value was -2.65% (inactive).
For the compound `CN1C(=O)[C@H]2[C@@H](C3CC3)N3C(=O)CN(Cc4ccccc4)C(=O)[C@@]3(C)[C@H]2C1=O`, the “activity change, negative = growth inhibition” value was 2.76% (inactive).
Still for that read-out and setting: to `Cc1nn(C)cc1C(=O)c1ccccc1` belongs 1.93% (inactive).
For the compound `Cc1cc2oc(=O)cc(CN3CCN(S(=O)(=O)c4cccs4)CC3)c2cc1C(C)C`, the Potency is 20.6 µM (active).
For `CCOc1cc(/C=N/NC(=O)c2ccc(CSc3nncn3C)cc2)ccc1OCC(=O)N1CCOCC1`, the “activity change, negative = growth inhibition” value is 13.3% (inactive).
Same read-out and setting: to `CN1C(=O)C2(OCCCO2)c2cc(Cl)ccc21` belongs 7.23% (inactive); to `O=c1ccn([C@@H]2O[C@H](CNS(=O)(=O)c3cc4ccccc4s3)[C@@H](O)[C@H]2O)c(=O)[nH]1`, -15.3% (inactive); to `CCCOCC(O)CC(CC)C(=O)NNC(=S)Nc1ccccc1` (centres undefined), -4.64% (inactive).
Still for that read-out and setting: to `O=C(NCc1ccncc1)c1cccc(NS(=O)(=O)c2ccc(F)c(F)c2)c1` belongs -8.99% (inactive).
Still for that read-out and setting: to `O=C(NCCCN1CCOCC1)c1ccccc1NS(=O)(=O)c1ccc(F)cc1` belongs -3.35% (inactive).
